From PubChem BioAssay (NCATS)
Inconclusive results are not listed. The source made the active and inactive calls. Unless noted, calls come from the whole dose curve; as a rule, active = well fitted curve in the direction sought with a large enough effect; inconclusive = small, poorly fitted or top-dose-only effect, or another doubt; inactive = no such curve, though single readings can be large; an effect the other way counts as inactive or inconclusive.

Tests used:
[1] = biological target: Glucocorticoid receptor (Homo sapiens) (UniProt P04150); assay: GR-GFP Redistribution (AID 450;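 active = compounds whose dose series gives a full or clear partial fitted curve of increased nuclear translocation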; note: potency is the fitted concentration of half-maximal effect); settings: U2OS GR-GFP nuclear translocation, laser cytometry, 2 h
Sequence of Glucocorticoid receptor (Homo sapiens) (P04150 whole entry, looked up, the tested form may be a part): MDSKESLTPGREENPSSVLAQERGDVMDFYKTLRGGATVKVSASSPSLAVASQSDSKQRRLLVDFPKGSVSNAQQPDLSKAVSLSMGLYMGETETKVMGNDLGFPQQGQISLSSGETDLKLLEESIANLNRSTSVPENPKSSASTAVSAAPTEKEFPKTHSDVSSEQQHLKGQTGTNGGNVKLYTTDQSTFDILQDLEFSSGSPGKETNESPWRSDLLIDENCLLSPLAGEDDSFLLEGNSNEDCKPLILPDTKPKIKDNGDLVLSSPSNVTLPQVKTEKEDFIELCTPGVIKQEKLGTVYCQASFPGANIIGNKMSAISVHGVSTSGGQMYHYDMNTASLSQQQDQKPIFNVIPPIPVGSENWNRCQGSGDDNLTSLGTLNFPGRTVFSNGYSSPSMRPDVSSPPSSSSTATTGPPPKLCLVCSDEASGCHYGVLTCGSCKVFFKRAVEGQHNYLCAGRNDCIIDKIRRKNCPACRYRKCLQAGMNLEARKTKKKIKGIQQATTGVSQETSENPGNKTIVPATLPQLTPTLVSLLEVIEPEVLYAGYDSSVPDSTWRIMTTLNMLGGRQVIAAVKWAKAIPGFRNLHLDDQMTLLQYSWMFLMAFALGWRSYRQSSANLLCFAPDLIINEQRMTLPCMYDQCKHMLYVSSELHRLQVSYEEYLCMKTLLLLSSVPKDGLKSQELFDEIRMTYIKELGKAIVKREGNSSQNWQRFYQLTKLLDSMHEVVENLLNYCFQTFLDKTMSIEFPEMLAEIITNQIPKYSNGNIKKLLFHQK

[2] = biological target: DNA dC->dU-editing enzyme APOBEC-3G (Homo sapiens) (UniProt Q9HC16); assay: qHTS for inhibitors of Vif-A3G interactions: Validation (AID 588379); settings: Vif-A3G protein interaction assay; series mostly up to 46.1 µM; note: potency is the fitted concentration of half-maximal effect; for activity change, negative = inhibition: 0% is about no effect
Sequence of DNA dC->dU-editing enzyme APOBEC-3G (Homo sapiens) (Q9HC16 whole entry, looked up): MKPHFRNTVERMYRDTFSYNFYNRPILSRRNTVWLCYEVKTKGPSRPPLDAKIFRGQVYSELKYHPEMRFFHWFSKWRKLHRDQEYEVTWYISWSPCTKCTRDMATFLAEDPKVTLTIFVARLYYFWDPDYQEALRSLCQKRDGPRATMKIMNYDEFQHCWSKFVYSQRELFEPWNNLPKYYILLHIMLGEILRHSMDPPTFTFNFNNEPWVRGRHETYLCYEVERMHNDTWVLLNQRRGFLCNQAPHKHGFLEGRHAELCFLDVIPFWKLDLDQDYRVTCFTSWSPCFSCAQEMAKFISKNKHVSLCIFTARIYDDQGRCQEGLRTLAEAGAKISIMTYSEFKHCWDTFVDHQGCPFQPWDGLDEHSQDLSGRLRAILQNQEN
How it was run: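 Yellow fluorescence (Ex 488, Em 500-530) of Vif-coexpressing HeLa A3G-eYFP cells, scanned by Acumen cytometer, reports blocked A3G degradation. Cells plated at 700/well overnight at 37 deg C before compound addition, then a further overnight compound incubation at 37 deg C.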

[3] = test system: Zika virus NS2B-NS3 protease; assay: Primary screen GU AMC qHTS for Zika virus inhibitors (AID 1347154); settings: Zika NS2B-NS3 unlinked protease, AMC fluorogenic substrate; series mostly up to 54.1 µM; note: nearly all actives have a fitted effect of over 70% in size; note: potency is the fitted concentration of half-maximal effect;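 for activity change, negative = inhibition: 0% = no-inhibitor control and -100% = no-enzyme control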
How it was run: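 Unlinked Zika NS2B hydrophilic domain/NS3 protease domain noncovalent complex (25 nM final) in 10 mM Tris-HCl pH 8.0, 0.01% Tween 20, with AMC peptide substrate. Fluorescence (ex 340, em 450 nm) change over 15 min, room temperature; percent inhibition fitted to 4-parameter Hill equation.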

[4] = Primary qHTS for small molecule stabilizers of the endoplasmic reticulum resident proteome: Secreted ER Calcium Modulated Protein (SERCaMP) assay (AID 1508630); settings: SH-SY5Y GLuc-SERCaMP (Gaussia luciferase released on ER calcium loss) secretion, thapsigargin, luminescence; series mostly up to 38.4 µM; note: % is set by controls: 0 for no effect and ±100 for the full control effect
How it was run: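 The SH-SY5Y reporter protocol was run at 3 concentrations up to 38.3 uM (primary) or 11 concentrations (follow-up): 16 h compound, 100 nM thapsigargin for 4 h, then extracellular luciferase luminescence.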

[5] = AP1 Signaling Pathway (AID 357; active = well fitted curve in either direction with a large enough effect, not every such curve was filed as active;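 note: ME-180 reporter cells stimulated with EGF at its EC50 level; % is set by controls: 0 for no effect and ±100 for the full control effect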); settings: ME-180 (cervical carcinoma) AP-1-bla reporter, EGF-induced, beta-lactamase ratio, 5 h; series mostly up to 38 µM
How it was run: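 Read-out was the 460nm/530nm emission ratio (excitation 405nm) after CCF4 loading for 2.5 hours at room temperature. Cells carried an AP-1-driven beta-lactamase reporter, were stimulated with EC50 EGF plus compound for 5 hours, and AC50 values came from titrations.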

[6] = biological target: Cytochrome P450 1A2 (Homo sapiens) (UniProt P05177); assay: p450-cyp1a2 (AID 410; calls by dose curve; note: potency is the fitted concentration of half-maximal effect;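 for activity change, negative = inhibition: -100% = full effect of reference inhibitor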); settings: recombinant CYP1A2, luciferin-ME demethylation, luminescence; series mostly up to 57 µM
Sequence of Cytochrome P450 1A2 (Homo sapiens) (P05177 whole entry, looked up): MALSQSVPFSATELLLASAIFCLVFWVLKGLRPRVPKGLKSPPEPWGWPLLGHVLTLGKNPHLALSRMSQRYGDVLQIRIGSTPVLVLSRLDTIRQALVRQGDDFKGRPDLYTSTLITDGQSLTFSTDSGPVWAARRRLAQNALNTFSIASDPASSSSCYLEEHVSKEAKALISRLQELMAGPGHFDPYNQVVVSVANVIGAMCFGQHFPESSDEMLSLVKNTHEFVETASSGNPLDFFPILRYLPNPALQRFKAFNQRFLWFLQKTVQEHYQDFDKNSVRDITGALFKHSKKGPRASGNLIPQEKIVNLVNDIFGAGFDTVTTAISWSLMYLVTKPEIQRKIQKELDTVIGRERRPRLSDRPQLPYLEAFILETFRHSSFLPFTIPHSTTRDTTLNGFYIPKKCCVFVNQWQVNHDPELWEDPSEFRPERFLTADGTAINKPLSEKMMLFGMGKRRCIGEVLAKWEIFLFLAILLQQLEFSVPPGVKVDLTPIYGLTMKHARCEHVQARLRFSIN
How it was run: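 20nM CYP1A2, 100uM Luciferin-ME (=Km), 100mM KPO4; cpd 10 min RT; +NADPH regen, 60 min RT; stop/detect 20 min; luminescence. Normalized to furafylline 57 uM = full inhibition.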

[7] = NFAT Signaling Pathway (AID 444; active = well fitted curve in either direction with a large enough effect, not every such curve was filed as active;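 note: carbachol stimulus at about its EC50 of 1 µM final; % is set by controls: 0 for no effect and ±100 for the full control effect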); settings: Jurkat NFAT-bla M1, carbachol, beta-lactamase ratio, 5 h; at 38 µM (top of the series)
How it was run: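 Jurkat cells carrying an NFAT-driven β-lactamase reporter and co-transfected muscarinic M1 receptor were treated with compound plus carbachol (1 uM final, an EC50 level) for 5 h at 37 °C. CCF4 loading followed for 1 h at RT; 460/530 nm ratio gave %activity.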

[8] = biological target: Mitogen-activated protein kinase 10 (Mus musculus) (UniProt Q61831); assay: JNK3 AlphaScreen Assay (AID 530; active = well fitted curve in either direction with a large enough effect, not every such curve was filed as active;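 note: kinase came from lysate of stimulated human HepG2 cells; signal reports phosphorylation of biotinylated GST-cJun 1-79 at Ser73 with 10 µM ATP; % is set by controls: 0 for no effect and ±100 for the full control effect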); settings: JNK3 lysate, c-Jun phosphorylation; series mostly up to 57.1 µM
How it was run: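 Biotinylated GST-cJun(1-79) served as substrate for JNK3 in HepG2 lysates stimulated with IL-1beta and TNF-alpha. ATP was 10 uM final, pH 7.6. Ser73 phosphorylation was quantified by AlphaScreen (680 nm excitation).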

[9] = biological target: 3',5'-cyclic-AMP phosphodiesterase 4B (Homo sapiens) (UniProt Q07343); assay: qHTS Assay for Inhibitors of PDE-IV (AID 607; active = well fitted activation curve with a large enough effect in the main read-out, with a control signal flat, not every such curve was filed as active; note: % of control where 0% means no effect); settings: HEK293 ACTOne CNG channel cells, membrane potential fluorescence; series mostly up to 22.9 µM
Sequence of 3',5'-cyclic-AMP phosphodiesterase 4B (Homo sapiens) (Q07343 whole entry, looked up): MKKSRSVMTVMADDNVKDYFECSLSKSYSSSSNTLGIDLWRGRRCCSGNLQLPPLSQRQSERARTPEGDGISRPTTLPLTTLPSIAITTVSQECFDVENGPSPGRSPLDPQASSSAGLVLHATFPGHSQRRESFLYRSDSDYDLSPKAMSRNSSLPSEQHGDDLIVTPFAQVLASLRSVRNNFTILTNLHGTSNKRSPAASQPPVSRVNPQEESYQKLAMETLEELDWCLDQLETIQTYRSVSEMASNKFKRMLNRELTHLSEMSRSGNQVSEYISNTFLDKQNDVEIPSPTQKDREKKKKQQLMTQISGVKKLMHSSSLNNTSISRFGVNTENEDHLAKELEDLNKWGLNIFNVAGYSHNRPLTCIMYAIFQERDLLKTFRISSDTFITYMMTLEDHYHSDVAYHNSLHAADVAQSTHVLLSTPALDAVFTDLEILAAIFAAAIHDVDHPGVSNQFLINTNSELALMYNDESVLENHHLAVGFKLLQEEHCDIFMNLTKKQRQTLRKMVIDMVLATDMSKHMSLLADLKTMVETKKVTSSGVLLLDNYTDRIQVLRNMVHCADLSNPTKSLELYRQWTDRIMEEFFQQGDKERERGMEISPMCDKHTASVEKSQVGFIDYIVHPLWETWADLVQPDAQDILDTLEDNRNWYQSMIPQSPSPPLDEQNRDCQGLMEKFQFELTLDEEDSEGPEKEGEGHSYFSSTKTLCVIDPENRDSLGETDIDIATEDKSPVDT
How it was run: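 Live HEK293 cells with a modified cyclic nucleotide-gated (CNG) channel report intracellular cAMP via membrane-potential dye fluorescence (ex 535/em 590 nm). Endogenous PDE-IV was targeted. Compounds were tested at up to 22.9 uM final; RO 20-1724 100 uM served as control.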

[10] = biological target: Cytochrome P450 2D6 (Homo sapiens) (UniProt P10635); assay: qHTS Assay for Inhibitors and Substrates of Cytochrome P450 2D6 (AID 891); settings: recombinant CYP2D6, luciferin-ME EGE luminescence; series mostly up to 57.1 µM;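 note: luciferin methyl ether substrate demethylated by CYP2D6 with NADPH regeneration; % is set by controls: 0 for no effect and ±100 for the full control effect; nearly all actives have a fitted effect of over 60% in size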
How it was run: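 Luminescent read-out of luciferin formed by 5 nM human CYP2D6 demethylating 30 uM Luciferin-ME EGE (Km level) over 60 min at room temperature after NADPH regeneration addition. Data normalized to full inhibition by 1.43 uM quinidine.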

[11] = biological target: Cytochrome P450 2C19 (Homo sapiens) (UniProt P33261); assay: qHTS Assay for Inhibitors and Substrates of Cytochrome P450 2C19 (AID 899); settings: recombinant CYP2C19, luciferin-H EGE luminescence; series mostly up to 57.1 µM; note: % is set by controls: 0 for no effect and ±100 for the full control effect; nearly all actives have a fitted effect of over 60% in size
Sequence of Cytochrome P450 2C19 (Homo sapiens) (P33261 whole entry, looked up): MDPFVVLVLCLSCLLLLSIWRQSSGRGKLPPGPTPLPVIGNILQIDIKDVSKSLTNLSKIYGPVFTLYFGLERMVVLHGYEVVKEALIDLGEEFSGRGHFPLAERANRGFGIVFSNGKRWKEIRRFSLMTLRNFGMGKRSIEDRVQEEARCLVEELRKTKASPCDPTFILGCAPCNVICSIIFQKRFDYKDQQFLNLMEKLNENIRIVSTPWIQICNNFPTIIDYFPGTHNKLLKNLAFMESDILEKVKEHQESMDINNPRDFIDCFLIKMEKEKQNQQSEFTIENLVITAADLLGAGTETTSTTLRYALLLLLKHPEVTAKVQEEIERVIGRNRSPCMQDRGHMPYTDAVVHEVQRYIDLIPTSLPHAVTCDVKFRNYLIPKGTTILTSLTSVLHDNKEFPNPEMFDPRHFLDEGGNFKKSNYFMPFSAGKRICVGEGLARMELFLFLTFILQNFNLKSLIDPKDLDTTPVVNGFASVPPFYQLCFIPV
How it was run: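 In 50mM KPO4, the reaction held 5nM enzyme and KM-level (10uM) Luciferin-H EGE; it ran 60 min at 37C after NADPH regeneration and a 10 min compound preincubation. Luminescence values were scaled to 57uM ketoconazole as complete inhibition.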

[12] = biological target: Pyruvate kinase (Leishmania mexicana) (UniProt Q27686); assay: qHTS Validation Assay for Inhibitors of Leishmania Mexicana Pyruvate Kinase (AID 945);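 note: 0% = DMSO only neutral control wells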; settings: purified L. mexicana pyruvate kinase, enzyme activity, E451W mutant enzyme; series mostly up to 57.5 µM
Sequence of Pyruvate kinase (Leishmania mexicana) (Q27686 2-499 E452W): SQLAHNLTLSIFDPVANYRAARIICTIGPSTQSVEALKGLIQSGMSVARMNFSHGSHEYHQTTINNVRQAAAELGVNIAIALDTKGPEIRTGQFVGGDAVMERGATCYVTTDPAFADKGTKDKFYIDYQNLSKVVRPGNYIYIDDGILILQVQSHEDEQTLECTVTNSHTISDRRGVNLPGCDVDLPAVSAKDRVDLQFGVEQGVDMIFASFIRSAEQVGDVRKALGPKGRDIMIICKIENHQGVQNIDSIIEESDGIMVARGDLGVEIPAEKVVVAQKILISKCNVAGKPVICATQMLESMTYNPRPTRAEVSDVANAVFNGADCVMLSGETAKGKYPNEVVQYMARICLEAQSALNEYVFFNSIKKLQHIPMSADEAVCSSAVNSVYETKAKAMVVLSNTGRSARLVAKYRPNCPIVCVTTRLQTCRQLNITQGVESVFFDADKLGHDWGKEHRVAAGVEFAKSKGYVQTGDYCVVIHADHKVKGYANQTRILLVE
How it was run: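 An endpoint luciferase assay: 0.2 nM LmPYK E451W turns over 0.5 mM PEP with 0.1 mM ADP for 1 h at room temperature, pH 7.2, before PKLight addition. Values are normalized to DMSO-only wells.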

[13] = biological target: Pyruvate kinase PKM (Homo sapiens) (UniProt P14618); assay: qHTS Assay for Activators of Human Muscle Pyruvate Kinase (AID 954; active = well fitted curve in the direction sought with a large enough effect, not every such curve was filed as active;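 note: 0% = uninhibited enzyme and -100% = no enzyme or full thiadiazolimine inhibition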); settings: purified human muscle pyruvate kinase, luciferase-coupled luminescence, 1 h; series mostly up to 57.5 µM
Sequence of Pyruvate kinase PKM (Homo sapiens) (P14618 whole entry, looked up): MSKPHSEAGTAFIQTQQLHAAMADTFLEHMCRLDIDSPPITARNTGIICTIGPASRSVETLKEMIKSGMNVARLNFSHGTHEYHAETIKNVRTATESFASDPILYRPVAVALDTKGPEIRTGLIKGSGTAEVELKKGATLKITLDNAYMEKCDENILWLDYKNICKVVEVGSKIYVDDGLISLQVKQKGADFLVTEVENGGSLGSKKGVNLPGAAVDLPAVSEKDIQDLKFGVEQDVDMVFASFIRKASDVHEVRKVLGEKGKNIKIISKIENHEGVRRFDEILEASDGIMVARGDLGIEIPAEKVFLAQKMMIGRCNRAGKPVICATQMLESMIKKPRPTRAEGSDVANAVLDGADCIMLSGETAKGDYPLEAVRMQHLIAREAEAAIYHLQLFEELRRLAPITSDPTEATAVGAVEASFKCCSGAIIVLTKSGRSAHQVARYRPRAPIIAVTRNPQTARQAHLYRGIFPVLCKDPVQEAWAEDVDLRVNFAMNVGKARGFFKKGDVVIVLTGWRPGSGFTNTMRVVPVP
How it was run: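 Screening used highly purified human pyruvate kinase M2 under submaximal activity, with PEP at its Km and ADP below Km. After an hour at room temperature, ATP was read by luciferase luminescence.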

[14] = biological target: Alpha-galactosidase (Coffea arabica) (UniProt Q42656); assay: Counterscreen for Glucocerebrosidase Inhibitors: qHTS Assay for Coffee Bean alpha-Galactosidase at pH 4.5 (AID 957); settings: purified coffee bean alpha-galactosidase, fluorogenic substrate; series mostly up to 76.9 µM;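 note: plate controls were enzyme alone for no effect and no enzyme for full effect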
Sequence of Alpha-galactosidase (Coffea arabica) (Q42656 whole entry, looked up): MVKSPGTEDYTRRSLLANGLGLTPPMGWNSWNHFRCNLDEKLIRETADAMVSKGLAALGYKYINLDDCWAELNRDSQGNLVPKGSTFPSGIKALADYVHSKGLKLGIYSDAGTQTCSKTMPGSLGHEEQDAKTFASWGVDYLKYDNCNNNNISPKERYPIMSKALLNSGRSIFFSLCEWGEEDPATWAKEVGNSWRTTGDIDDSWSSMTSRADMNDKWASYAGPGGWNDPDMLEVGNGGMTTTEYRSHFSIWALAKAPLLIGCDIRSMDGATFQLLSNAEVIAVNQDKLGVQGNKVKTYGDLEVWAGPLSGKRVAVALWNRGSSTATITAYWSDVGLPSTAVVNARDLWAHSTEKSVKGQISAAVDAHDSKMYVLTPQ
How it was run: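 Fluorogenic read-out: 4-methylumbelliferone at Ex 365/Em 440 nm after NaOH/glycine stop (pH 10). Enzyme 2 nM, 4-MU-alpha-galactoside 80 uM, citrate buffer pH 4.5, 20 min RT; normalized to no-enzyme and enzyme controls.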

[15] = biological target: Alpha-galactosidase A (Homo sapiens) (UniProt P06280); assay: Counterscreen for Glucocerebrosidase Inhibitors: qHTS Assay for Human alpha-Galactosidase at pH 4.5 (AID 992); settings: purified enzyme, fluorogenic substrate; series mostly up to 76.9 µM; note: 0% is about no effect
Sequence of Alpha-galactosidase A (Homo sapiens) (P06280 whole entry, looked up): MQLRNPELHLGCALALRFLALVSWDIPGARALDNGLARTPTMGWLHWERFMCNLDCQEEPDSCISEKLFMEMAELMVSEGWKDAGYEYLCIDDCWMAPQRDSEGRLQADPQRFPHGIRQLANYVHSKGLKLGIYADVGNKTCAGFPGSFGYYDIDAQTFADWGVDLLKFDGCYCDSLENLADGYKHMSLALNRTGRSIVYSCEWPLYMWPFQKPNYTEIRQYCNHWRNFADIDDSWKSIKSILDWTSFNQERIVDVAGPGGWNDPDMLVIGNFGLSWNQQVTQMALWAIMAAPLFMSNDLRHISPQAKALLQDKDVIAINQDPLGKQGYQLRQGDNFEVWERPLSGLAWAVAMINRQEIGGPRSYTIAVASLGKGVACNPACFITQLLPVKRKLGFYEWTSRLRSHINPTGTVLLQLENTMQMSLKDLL
How it was run: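 Each compound is preincubated briefly with 2 nM enzyme before substrate addition (80 uM); plates then sit 20 min at ambient temperature, are quenched with 1M NaOH/1M glycine, and read fluorometrically.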

[16] = biological target: alpha-glucosidase (Oryza sativa, rice) (UniProt Q653V4); assay: Counterscreen for Glucocerebrosidase Inhibitors: qHTS Assay for Rice alpha-Glucosidase at pH 5.0 (AID 997); settings: rice alpha-glucosidase enzyme activity; series mostly up to 76.9 µM;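 note: 0% = full activity with enzyme and -100% = basal without enzyme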
How it was run: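 Endpoint fluorogenic assay at pH 5.0: compounds (0.7 nM to 77 uM) titrated against 4 nM rice enzyme and 400 uM 4-MU-alpha-glucoside for 20 min at room temperature; NaOH/glycine stop, read ex 365/em 440 nm, Hill-fitted AC50.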

[17] = biological target: Alpha-galactosidase (Coffea arabica) (UniProt Q42656); assay: Counterscreen for Glucocerebrosidase Inhibitors: qHTS Assay for Coffee Bean alpha-Galactosidase at pH 5.9 (AID 998); settings: coffee bean alpha-galactosidase enzyme assay; series mostly up to 76.9 µM;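 note: plate controls were uninhibited enzyme for no effect and no-enzyme basal signal for full effect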
How it was run: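 In 50 mM citric acid pH 5.9 with 0.005% Tween-20, coffee bean enzyme hydrolyses 80 uM 4-MU alpha-D-galactopyranoside over 20 min at RT. Activity is normalized to controls; AC50 comes from Hill-modelled concentration-response data.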

[18] = qHTS Assay for Lipid Storage Modulators (AID 1519; calls by dose curve); settings: Drosophila S3 cells, BODIPY lipid droplet/cell ratio, laser cytometry, cells loaded with oleic acid; for activity change, negative = inhibition: at 57.5 µM (top of the series)
How it was run: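 Cells seeded at 5,000 per well were treated with compounds over a concentration series and loaded with oleic acid (400 uM, as added). Lipid droplet fluorescence (488 nm excitation, 500-530 nm channel) was read by laser-scanning cytometry and normalized to 20 uM Triacsin C.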

[19] = biological target: Glucocorticoid receptor (Homo sapiens) (UniProt P04150); assay: GR-EFC Redistribution (AID 451; calls by dose curve; note: potency is the fitted concentration of half-maximal effect); settings: CHO-K1 GR-EFC translocation, beta-gal luminescence, 2 h
How it was run: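 CHO-K1 cells stably expressing nuclear-localized β-gal enzyme acceptor and GR fused C-terminally to the enzyme donor fragment; ligand-driven nuclear translocation restores β-gal by complementation. Compounds titrated up to 46 uM final, 2 h at 37 °C; luminescence read.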

[20] = biological target: Ubiquitin carboxyl-terminal hydrolase 1 (Homo sapiens) (UniProt O94782); assay: Inhibitors of USP1/UAF1: Pilot qHTS (AID 504865); settings: purified USP1/UAF1, Ub-rhodamine cleavage fluorescence; series mostly up to 114 µM;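 note: rhodamine fluorescence freed from ubiquitin-rhodamine substrate followed over time; top concentration of the series differs between compounds; % is set by controls: 0 for no effect and ±100 for the full control effect; nearly all actives have a fitted effect of over 35% in size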
How it was run: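 1nM USP1/UAF1 + cpd, 15 min RT; start w/ Ub-Rho 150nM final; kinetic FL 480/540 nm, 6 reads q60 s. Buffer 50mM HEPES pH 7.8, 0.5mM EDTA, 1mM TCEP, 0.01% Tween-20, 0.1 mg/ml BSA.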

[21] = measured here: cell count channel max response
[22] = measured here: lipid channel max response

CN1Cc2ccccc2[C@@H]2c3cccc4[nH]cc(c34)C[C@H]21
active: Potency [2] 26.6 µM
inactive: Potency [1] > 46 µM | Potency [3] | Potency [4]

CN1C(=O)CCS(=O)(=O)[C@H]1c1ccc(Cl)cc1
-1.62%: max response [18, 21]
2.79%: max response [18, 22]
inactive: outcome [5] | Potency [6] | activity change, negative = inhibition [7] 2.77% | Potency [1] > 46 µM | outcome [8] | Potency [9] | Potency [10] | Potency [11] | outcome [12] | outcome [13] | outcome [14] | outcome [15] | outcome [16] | outcome [17] | activity change, negative = inhibition [18] -2.49% | Potency [2] | Potency [3] | Potency [4]

CC(C)(O)[C@@H]1[C@H]2OC(=O)[C@@H]1[C@]1(O)C[C@H]3O[C@]34C(=O)O[C@H]2[C@@]14C (tested in a mixture with another compound)
-11.1%: max response [18, 22]
-8.87%: max response [18, 21]
inactive: Potency [1] > 46 µM | Potency [19] > 46 µM | activity change, negative = inhibition [18] -0.708% | Potency [20] | Potency [2] | Potency [3] | Potency [4]

C=C(C)[C@H]1CN[C@H](C(=O)O)[C@@H]1CC(=O)O
-4.1%: max response [18, 22]
-5.55%: max response [18, 21]
inactive: Potency [6] | Potency [1] > 46 µM | Potency [19] > 46 µM | outcome [12] | outcome [13] | outcome [14] | outcome [15] | outcome [16] | outcome [17] | activity change, negative = inhibition [18] 2.85% | Potency [20] | Potency [2] | Potency [3] | Potency [4]

CN1CCc2cc(O)cc3c2C1Cc1ccc(O)c(O)c1-3 (stereo unspecified)
inactive: Potency [4]
active: Potency [3] 18.9 µM

CCN1C[C@]2(C)CC[C@H](O)[C@@]34C5C[C@@H]6[C@@H](OC)C[C@@](O)(C5[C@H]6O)[C@@H](CC23)[C@@H]14 (stereo partly specified)
-11%: max response [18, 22]
inactive: activity change, negative = inhibition [18] 1.68% | Potency [2] | Potency [3] | Potency [4]
-11.5%: max response [18, 21]

CCCn1c(C)c(C(=O)c2cccc3ccccc23)c2ccccc21
active: Potency [6] 2 µM
inactive: Potency [1] > 46 µM | outcome [8] | Potency [2] | Potency [3] | Potency [4]

O=C(O)[C@H]1[C@H]2CN[C@H](C(=O)O)[C@H]21
inactive: Potency [1] > 46 µM | Potency [19] > 46 µM | Potency [9] | activity change, negative = inhibition [18] -5.1% | Potency [2] | Potency [3] | Potency [4]
active: Potency [6] 31.6 µM
-16.1%: max response [18, 22]
-11.8%: max response [18, 21]

N#CC(C#N)=Cc1ccc([N+](=O)[O-])c(O)c1
active: Potency [6] 31.6 µM
inactive: Potency [1] > 46 µM | Potency [19] > 46 µM | outcome [8] | Potency [9] | outcome [12] | outcome [13] | outcome [14] | outcome [15] | outcome [16] | outcome [17] | Potency [3] | Potency [4]
